# Inconclusive results are not listed. A number with no mark means an inactive call. Activity calls are given as the source filed them. Calls come from the whole dose curve; as a rule, active = well fitted inhibition curve with a large enough effect; inconclusive = small, poorly fitted or top-dose-only effect; inactive = flat fitted curve, though single readings scatter.
# Experiments:
# [1] = system: HaCat; experiment: Cytotoxic Profiling of Annotated Libraries Using Quantitative High-Throughput Screening (AID 1296008); settings: Five cell lines viability, CellTiter-Glo ATP luminescence, 48-72 h; max response: stronger effect = lower value; note: potency is the fitted concentration of half-maximal effect; for max response: % is set by controls: 0 for no effect and ±100 for the full control effect
# Summary of the method: (§1)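 Cells exposed to compounds for 48 or 72 hr at 37 degrees Celsius. Viability read as ATP-coupled luminescence with CellTiter-Glo after 10 min at room temperature.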
# [2] = system: KB-3-1; experiment: as above; settings: Five cell lines viability, CellTiter-Glo ATP luminescence, 48-72 h; max response: stronger effect = lower value
# Summary of the method: as §1
# [3] = system: NIH3T3; experiment: as above; settings: Five cell lines viability, CellTiter-Glo ATP luminescence, 48-72 h; max response: stronger effect = lower value
# Summary of the method: as §1
# [4] = system: HACAT; experiment: qHTS assay to identify novel small-molecules to repurpose for Merkel cell carcinoma treatment (AID 1296009); settings: MCC and control cell lines, CellTiter-Glo viability, 72 h; series mostly up to 44.8 µM
# Summary of the method: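 CellTiter-Glo luminescence after 72 hr compound exposure at 37 degree celsius gave cell viability. Libraries NPC and MIPE were run as 8- and 11-point dose responses; RLUs normalized to DMSO (negative) and no-cell (cytotoxicity) controls.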
# [5] = system: HEK293; experiment: Cytotoxic Profiling of Annotated Libraries Using Quantitative High-Throughput Screening (AID 1296008); settings: Five cell lines viability, CellTiter-Glo ATP luminescence, 48-72 h; max response: stronger effect = lower value; note: potency is the fitted concentration of half-maximal effect; for max response: % is set by controls: 0 for no effect and ±100 for the full control effect
# Summary of the method: as §1
# Note: nearly all actives have a fitted effect of over 60% in size.
smiles,measurement,setting,value
COC(=O)C12C(=O)C(C)=C(O)C1(C)C(C)=CC1C3(CO)CCC(O)C(C)(C)C3CCC12C (stereo not given),outcome,[1],inactive
same,max response,[2],-2.12%
same,max response,[3],-3.91%
same,Potency,[4],inactive
C=C1C(=O)O[C@@H]2C/C(C)=C\C(=O)/C=C(\C)[C@@H](OC(=O)/C(C)=C\C)[C@H](O)[C@@H]12,Potency,[5],1.61 µM (active)
same,Potency,[2],11.4 µM (active)
same,Potency,[3],10.1 µM (active)
Cc1[nH]c2ccccc2c1C1=C(NCCc2ccc(F)cc2)C(=O)N(C)C1=O,Potency,[1],8.2 µM (active)
same,max response,[2],-15.2%
same,Potency,[3],14.6 µM (active)
Cc1cc(C)c(Nc2ccnc(Nc3ccc(C#N)cc3)n2)c(C)c1,Potency,[5],5.17 µM (active)
same,Potency,[2],20.6 µM (active)
same,Potency,[3],13 µM (active)
CC(=O)O[C@H]1C(=O)[C@@]2(C)[C@H]([C@H](OC(=O)c3ccccc3)[C@]3(O)C[C@H](OC(=O)[C@H](O)[C@@H](NC(=O)c4ccccc4)c4ccccc4)C(C)=C1C3(C)C)[C@]1(OC(C)=O)CO[C@@H]1C[C@@H]2O,Potency,[5],0.0055 µM (active)
same,Potency,[2],0.0098 µM (active)
same,Potency,[3],0.031 µM (active)
CO[C@H]1C[C@@H]2CC[C@@H](C)[C@@](O)(O2)C(=O)C(=O)N2CCCC[C@H]2C(=O)O[C@H]([C@H](C)C[C@@H]2CC[C@@H](OP(C)(C)=O)[C@H](OC)C2)CC(=O)[C@H](C)/C=C(\C)[C@@H](O)[C@@H](OC)C(=O)[C@H](C)C[C@H](C)/C=C/C=C/C=C/1C,max response,[1],-0.379%
same,max response,[2],3.84%
same,max response,[3],-16.2%
Cc1ncc(CCCN(C)C)cc1Nc1ncc2c(n1)-c1ccc(C(F)(F)F)cc1NC(=S)C2,Potency,[2],0.0046 µM (active)
same,Potency,[3],3.66 µM (active)
C=CC(=O)Nc1cc(Nc2ncc(Cl)c(-c3c[nH]c4ccccc34)n2)c(OC)cc1N(C)CCN(C)C,Potency,[1],0.58 µM (active)
same,Potency,[2],4.11 µM (active)
same,Potency,[3],5.8 µM (active)
CC(Oc1cc(-n2cnc3ccc(CN4CCN(C)CC4)cc32)sc1C(N)=O)c1ccccc1C(F)(F)F (stereo not given),Potency,[5],1.3 µM (active)
same,Potency,[2],0.651 µM (active)
same,Potency,[3],8.2 µM (active)
N#Cc1c(Oc2ccc(F)c(NC(=O)Cc3cccc(C(F)(F)F)c3)c2)ccc2nc(NC(=O)C3CC3)sc12,Potency,[5],1.3 µM (active)
same,Potency,[2],16.4 µM (active)
same,Potency,[3],1.46 µM (active)
